Among the test systems are HCT-15 colon; HT29 colon; SNB-75 CNS; SNB-19 CNS; U251 CNS; PC-3 prostate; SK-MEL-5 melanoma; UACC-62 melanoma; LOX IMVI melanoma; SK-MEL-28 melanoma.
Common to all, as to test: NCI-60 one-dose screen, 48 h (100 = growth as untreated, 0 = no growth, -100 = all killed)
Common to all, as to conditions: 10 µM unless noted

Compounds without any hit were thinned out: in the full panel of roughly 83,000, 20% have a hit.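 Cells were grown in 96-well plates and exposed to the test compound at a single concentration for 48 hours; results are reported as percent growth, with values below 10 considered active.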 Values without a mark were called inactive. Active and inactive are the calls of the source.

On to `Cc1ccc(S(=O)(=O)NN/C(N)=N\S(=O)(=O)c2cc(C)c(Cl)cc2SCc2ccccc2)cc1`, for which the growth in the assay on HCT-15 colon was 109%; with HT29 colon it was 107%; with SNB-75 CNS, 68.3%; in the assay with SNB-19 CNS, 86.9%; in the assay on U251 CNS, 83.9%; in the assay with PC-3 prostate, 71.6%. For the same compound, the growth was 104% in the assay with SK-MEL-5 melanoma, 84.3% in the assay with UACC-62 melanoma, 92% in the assay with LOX IMVI melanoma and 94.3% in the assay with SK-MEL-28 melanoma.

As for `CCOc1cc(C2C(Cl)C(=O)N2n2cnnc2)ccc1O` (stereo not given), the growth in the assay with HCT-15 colon is 103%; with HT29 colon, 96.9%; with SNB-75 CNS it was 72.5%; in the assay on SNB-19 CNS, 102%; in the assay on U251 CNS it was 98.5%; with PC-3 prostate, 91.1%. The growth was 106% with SK-MEL-5 melanoma, 95.5% with UACC-62 melanoma, 101% with LOX IMVI melanoma and 105% in the assay on SK-MEL-28 melanoma.

As to `CCCCCCNCc1cc(C(C)(C)C)cc(CNCCCCCC)c1O`, the growth in the assay on HCT-15 colon is -59.6% (active); with HT29 colon, -86% (active); with SNB-75 CNS, -62.1% (active); with SNB-19 CNS, 9.11% (active); in the assay with U251 CNS it was -88.4% (active); in the assay on PC-3 prostate, 6.77% (active). For the same compound, the growth is -98.2% (active) in the assay on SK-MEL-5 melanoma, -85.3% (active) with UACC-62 melanoma, -88.8% (active) with LOX IMVI melanoma and -88.8% (active) in the assay on SK-MEL-28 melanoma.

In the case of `O=C1C2=C(CCN(Cc3ccccc3)C2)N2CCN=C2N1Cc1ccc(F)cc1F`, the growth in the assay on HCT-15 colon is 20.4%; in the assay with HT29 colon, 34%; with SNB-75 CNS it was 46.7%; in the assay with SNB-19 CNS, 30.1%; in the assay with U251 CNS, 21.3%; in the assay with PC-3 prostate it was 21.3%. Besides, the growth was 27.5% with SK-MEL-5 melanoma, 44.5% with UACC-62 melanoma, 39.3% in the assay on LOX IMVI melanoma and 57.9% with SK-MEL-28 melanoma.

Regarding `N#Cc1c(Oc2ccc([N+](=O)[O-])cc2)nc2sc3cc(Cl)ccc3n2c1=N`, the growth was 102% in the assay with HCT-15 colon; 33.4% in the assay with HT29 colon; 29.7% with SNB-75 CNS; 74.8% with SNB-19 CNS; 75.9% in the assay with U251 CNS; 76.7% with PC-3 prostate. Further, the growth was 58.1% in the assay on SK-MEL-5 melanoma, 79.3% with UACC-62 melanoma, 92.1% in the assay on LOX IMVI melanoma and 84.1% in the assay with SK-MEL-28 melanoma.

In the case of `CC(=O)OCCc1ccccc1`, the growth in the assay on HCT-15 colon was 107%; with HT29 colon, 107%; in the assay on SNB-75 CNS it was 74.4%; in the assay with SNB-19 CNS it was 102%; with U251 CNS it was 100%; in the assay with PC-3 prostate, 99.2%. The growth in the assay on SK-MEL-5 melanoma was 105%; in the assay on UACC-62 melanoma, 100%; in the assay on LOX IMVI melanoma, 101%; in the assay on SK-MEL-28 melanoma, 111%.

On to `COc1ccc(/C=C(\C#N)n2nnc3ccccc32)cc1`, for which the growth in the assay on HCT-15 colon was 8.56% (active); in the assay on HT29 colon, 11%; in the assay on SNB-75 CNS, -31.7% (active); in the assay with SNB-19 CNS, 23%; in the assay on U251 CNS, 17.6%; in the assay on PC-3 prostate, 15.8%. For the same compound, the growth in the assay on SK-MEL-5 melanoma is 6.7% (active); in the assay on UACC-62 melanoma it was 21.4%; in the assay with LOX IMVI melanoma, 2.08% (active); in the assay with SK-MEL-28 melanoma it was 36.2%.

For the compound `N#Cc1c(NC(=O)c2cccc(C(F)(F)F)c2)sc2c1CCC(=O)C2`, the growth with HCT-15 colon is -39.4% (active); in the assay with HT29 colon, 2.24% (active); in the assay with SNB-75 CNS, -50.5% (active); with SNB-19 CNS it was 12.3%; in the assay with U251 CNS, 0.284% (active); in the assay on PC-3 prostate it was -42% (active). Also, the growth in the assay with SK-MEL-5 melanoma is -95.6% (active); with UACC-62 melanoma it was -51.1% (active); in the assay with LOX IMVI melanoma, -12.7% (active); in the assay with SK-MEL-28 melanoma, -42.5% (active).

As for `Cc1ccc(/C=C(\C#N)n2nnc3cc(Cl)c(Cl)cc32)cc1`, the growth in the assay on HCT-15 colon is 11.7%; in the assay on HT29 colon, 12.3%; in the assay on SNB-75 CNS, -24.6% (active); with SNB-19 CNS, 17.7%; in the assay on U251 CNS, 7.49% (active); in the assay on PC-3 prostate it was 12.8%. The growth with SK-MEL-5 melanoma was 14%; in the assay with UACC-62 melanoma, 26.1%; in the assay on LOX IMVI melanoma, -13.4% (active); in the assay with SK-MEL-28 melanoma, 41.3%.

`COC(=O)CCCNC(=O)C(=O)c1c(O)c(O)c(C(C)C)c2cc(C)c(-c3c(C)cc4c(C(C)C)c(O)c(O)c(C(=O)C(=O)NCCCC(=O)OC)c4c3O)c(O)c12`: the growth is 1.55% (active) in the assay on HCT-15 colon; -22.9% (active) in the assay on HT29 colon; 49.6% with SNB-75 CNS; 22.5% with SNB-19 CNS; -62.4% (active) in the assay with U251 CNS; 21.4% with PC-3 prostate. Further, the growth in the assay with SK-MEL-5 melanoma is -68.8% (active); with UACC-62 melanoma, -35.6% (active); in the assay with LOX IMVI melanoma it was -85.6% (active); in the assay on SK-MEL-28 melanoma, 23.5%.

For `COc1cc(C2C=C(c3cccc(NC(C)=O)c3)Nc3ncnn32)cc(OC)c1OC` (stereo not given), the growth in the assay on HCT-15 colon was 41.4%; in the assay with HT29 colon, 10.9%; in the assay with SNB-75 CNS, 21.9%; with SNB-19 CNS, 52%; with U251 CNS, 25.4%; in the assay on PC-3 prostate it was 33.3%. Also, the growth in the assay on SK-MEL-5 melanoma is 21.6%; in the assay on UACC-62 melanoma, 22.9%; in the assay on LOX IMVI melanoma, 42.1%; with SK-MEL-28 melanoma, 51.5%.

For the compound `COc1ccc(-c2cn(-c3cccc(C(=O)/C=C/c4cc(OC)c(OC)c(OC)c4)c3)c(=O)[nH]2)cc1`, the growth with HCT-15 colon is 3.15% (active); with HT29 colon, -67.1% (active); in the assay with SNB-75 CNS it was 49.6%; in the assay on SNB-19 CNS it was 34.2%; in the assay on U251 CNS it was -51.8% (active); with PC-3 prostate it was 20.6%. Moreover, the growth in the assay on SK-MEL-5 melanoma was -54% (active); in the assay with UACC-62 melanoma, -42.8% (active); in the assay with LOX IMVI melanoma, -68% (active); in the assay with SK-MEL-28 melanoma, -33.9% (active).

As to `CC(C)(C)Nc1c(-c2c3ccccc3cc3ccccc23)nc2ccccn12`, the growth is 79.7% in the assay with HCT-15 colon; 55.3% with HT29 colon; 64% in the assay on SNB-75 CNS; 74.1% in the assay with SNB-19 CNS; 68.2% in the assay with U251 CNS; 37.9% with PC-3 prostate. In addition, the growth in the assay on SK-MEL-5 melanoma was 84%; in the assay on UACC-62 melanoma, 50.6%; with LOX IMVI melanoma, 85.9%; in the assay with SK-MEL-28 melanoma it was 82.2%.

For the origin of these results see PubChem BioAssay (NCI).
